Data on 108 sequences can be found in PubChem BioAssay AID1508600 (Functional Genomics Laboratory (NCATS/FGL), 2020).

About 3,700 (7%) of roughly 53,000 sequences were called active. This is one part of a sample in which actives are shown more often than they occur. Unmarked numbers belong to inactive results.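 The calls were made as follows: active = gene knockdowns whose robust z-score for IL-1 alpha signal is at least 2 or at most -2, so actives lie on both sides; inactive = the rest.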

The assay is described as follows: Components of the Cytosolic LPS Sensing Pathway: Gene Identification via Genome-wide siRNA Screen.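 Also: robust z of the log signal after scaling to non-targeting control siRNA wells of the plate.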 To be noted: RAW264.7 macrophages, IL-1a HTRF, actives lie on both sides, screened at 100 nM (by protocol), cells primed 5 h with Pam3CSK4 first. The essentials:
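IL-1a HTRF of supernatants after 24 hour LipidA transfection of Pam3CSK4-primed (5 hours) RAW264.7 cells, 48h post-siRNA transfection (100 nM). Scores: percent of plate negative-control median, then log-based robust z-score.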
Background: Time-resolved FRET reads energy transfer from a long-lived donor to a nearby acceptor.
Consider GGCCCAAACACGUGUAAAATT against Kdm5b, for which the z-score is 0.322.

For GGCUCUUGAUACGAAUGUATT against Aadac, the z-score is -0.44.

Consider GCCAUCUUCGGUCAACUCUTT against Olfr969, for which the z-score was -2.87 (active).

On to CGCAGCGACCAGCUUUCAATT against Srebf2, for which the z-score is 0.789.

Turning to CCCAGACGAGAACUGUAUCTT against Sqor, the z-score is -0.0381.

On to CCCAUCUCCUUAAAGUCAATT against Ripk3, for which the z-score was 1.32.

As for GGAAAUCGAAUGAAUAACCTT against Klf12, the z-score is 3.45 (active).

For the sequence CCGGAAAUUUUCUUUGCCCTT against Sec23ip, the z-score is -1.12.

Turning to GGUUCAUCAAACUUGCUUGTT against Olfr1312, the z-score is 0.569.

On to GGAGGGAGCAGAUUGAAACTT against Eri2, for which the z-score was -0.281.

For GGACUCCUAAUGAAUAAUCTT against Wee2, the z-score was 2.06 (active).

As for GGAGUUUUCAAAAAACAGATT against Dsc2, the z-score is -0.356.

Turning to GGUGCUGAAUUUGAUCAAGTT against Rpa2, the z-score is 1.83.

Consider GGUAUUCUGGCAAGACCACTT against Aatf, for which the z-score was 1.31.

On to CCUGGCUUACAGUACAUGCTT against Adarb1, for which the z-score was 1.21.

CCAAAUGACAGCUAUGGCCTT against Gtf2ird2: the z-score was -0.312.

Consider GCCAGUAAGGAAUUCAACUTT against C3, for which the z-score is -1.29.

For CCUGGUCACUCCAAACCCATT against Zfp950, the z-score is -2.11 (active).

In the case of GCUCCAUCUACAAACAAUGTT against Gpr37l1, the z-score was 1.53.

For CGCAGCAGGAAUCAGGAAUTT against Tsr1, the z-score was 0.222.

For the sequence “GGGCUAUGUAUUGUAAAUGTT against Nxf1”, the z-score was -2.79 (active).

On to GGAGAAAAAGAUCUCAGCUTT against D830039M14Rik, for which the z-score is -0.021.

Take GGGUUUAGCUCACUGAGUATT against Tm4sf5: the z-score is -1.53.

Take GGAGGUCACCUUCUCAAACTT against Mrgprf: the z-score is 0.374.

On to GCUAGAGCUCACCAAAUAATT against Fam83a, for which the z-score was 0.759.

For GGACAAAGUGAAUUAUAGCTT against Tmem123, the z-score is 1.12.

Turning to GGGAUUUCUUACCCUGUUUTT against Prr7, the z-score was -0.222.

Turning to GCCAGGAUCCAUCAAUUCCTT against Olfr376, the z-score is -1.84.

In the case of CCUACCAUAGCAACACUAUTT against Kcna2, the z-score is 3.14 (active).

With GGAGAAGAGAAAGAUUCUUTT against Dhx9, the z-score is 0.724.

Turning to CCAUAAGGUAACCUGUACATT against Serpinb1c, the z-score is -0.244.

For the sequence GGUUGUCUGGAAUUUCCAUTT against Immp2l, the z-score is 3.81 (active).

Take CCCAAAUAACAGAGAAAUGTT against St8sia6: the z-score was 0.818.

As for GGUUUGAAUGUCACCGGCATT against Defb29, the z-score is -1.22.

GCAAUAGCAUACCUACCAUTT against Desi2: the z-score was -0.228.

Consider GGCUAGUUUUCUCUUAAAUTT against Usp1, for which the z-score was -3.12 (active).

GGCUGGCAUCACCAUCAAATT against Kit: the z-score is 0.429.

As to CGAGAGUGGGUGGGUUGAATT against Zfp950, the z-score was 0.628.

Turning to GCUUGGUCAUUUUAAUAGGTT against Zscan29, the z-score is -0.527.

Turning to CCGAGUCCAGAACACUCUUTT against Aff2, the z-score was -0.616.

With GGAAGAUGGCAAUAAUAACTT against Borcs7, the z-score was -2.26 (active).

Take GCUGAUUGCCUCGGAGAAUTT against Shmt1: the z-score was -0.0766.

Regarding GGAAAGACACAGAUAAUAATT against Arvcf, the z-score was -1.28.

Turning to GCUGGGUUGCUGAUUUUUGTT against Arl5a, the z-score was -0.881.

With GCUAUAAGGCUUAAUAGGGTT against Dleu7, the z-score was 1.97.

For the sequence GGACUUAUCACUAUUUGCATT against Dlgap3, the z-score is 0.782.

For the sequence CGAGGACAAAAAUACCGACTT against Supt6, the z-score is -1.51.

On to GGACCAGAAACCGUGAUAATT against Immp2l, for which the z-score is 3.96 (active).

Turning to GGCUUUGAGAGUUUGUCACTT against 2410004B18Rik, the z-score was -1.62.

As to CCUGAGACCGAAUUUUACCTT against Cer1, the z-score is -0.209.

As to GACUCUUGUCCCAAGUGUUTT against Bloc1s4, the z-score was 0.144.

Take GGUCAGGUAGGGAUAUACATT against Dele1: the z-score was -1.59.

On to GGAGCAAUUCUACCGCUACTT against Fbxw5, for which the z-score is -2.14 (active).

On to GCAAUGCGACGUGCUCUAUTT against Trim67, for which the z-score is 0.136.

In the case of GCAUCACGGAUUCGAAUUGTT against Dgkz, the z-score is -1.25.

Regarding GGAUCUUCAGGAAAACAGATT against Fam181b, the z-score was -0.955.

For CCUGAUAUUCCAUCCUGAATT against Acad10, the z-score is -0.626.

As for GGAAAUUUGGAAAUUGCCUTT against Ntm, the z-score is 2.46 (active).

With GGUGUUUACUCCGUACCCATT against Tbrg4, the z-score is -2.

For the sequence CGAUUCCGUCAAAUUAAAGTT against Catsper2, the z-score is 0.156.

Turning to GGACAGAGAACAAAUGACCTT against 4931417E11Rik, the z-score is -1.91.

As to CCCGAGAUGUAUCAUCUAATT against Krcc1, the z-score was -0.31.

Regarding GCAAAUCCCAUGAACAGCUTT against Nvl, the z-score was -2.55 (active).

As for GCAAAGACAAUCUUUAAGGTT against Pde4d, the z-score was -0.747.

Take GGUGUCCAGUUCAUCCAGGTT against Vxn: the z-score was 1.15.

Turning to GGUCCAAUUUUAUAACAGUTT against Dmtf1, the z-score was 0.359.

In the case of CCUAUGAGUCUUACGUGAATT against Cyp4x1, the z-score was 0.693.

Take CCUAAGGAGACACGAAGCCTT against Cfp: the z-score is -0.119.

For the sequence GGAACUGAAAAACUCAACUTT against Evi2a, the z-score was -3.13 (active).

Turning to GGGUAACAACCAUGUCCGUTT against Pspn, the z-score is 1.26.

As to GGCAGAAAGUAAAUCCGUGTT against Exoc3l4, the z-score is -1.22.

As for CGGGAUAGCUGUCCUGUUATT against Mrps14, the z-score is 0.127.

On to GGAUCCUAGCCUUUUAUCATT against Cep70, for which the z-score was -1.11.

As to GCAUUAAAGGAGUCCGAAUTT against Cpn1, the z-score was -0.328.

On to “GGACAGUGAAGAGGAUUCCTT against Anapc15”, for which the z-score was -0.988.

For the sequence GGUGGUGUUAAAAUAUACUTT against Gnl3, the z-score is 3.07 (active).

Consider CCCUGUAGAAAUUCAAGCCTT against Lyrm4, for which the z-score is 0.38.

As to GGUUUAUAGGCCUUCUUCCTT against Flot2, the z-score was -0.763.

As for GGAGAUUUUCAAGAGACUCTT against 0610010F05Rik, the z-score is 1.94.

Take GGGACACACCAUCAAAAGGTT against Kank4: the z-score is -2.32 (active).

For the sequence GCUUCUAGCCUGUAUUGCCTT against Rps8, the z-score is 0.31.

As to CGACCUCCAGUAAUAACCUTT against Olfr310, the z-score was -0.746.

As for GGAAGAAAAACAGAGGAGATT against Cts7, the z-score was -0.877.

Consider GCGGUUUCUUACCAAUAACTT against Cyp1a2, for which the z-score is 0.984.

Regarding GCCUAUGCUCAACUUCUCGTT against Thap4, the z-score is -3.31 (active).

Turning to GGAUCUUGGAUAAAGUGUGTT against Gpr180, the z-score was 1.73.

In the case of GGCUGUUAUCCAGAGAGAUTT against Nim1k, the z-score was 0.177.

Turning to GGGCUUUCACACAAUCCCUTT against Kcns1, the z-score was -0.362.

For the sequence GGCCUUAAAGAAACACAAGTT against Hnrnph2, the z-score is 2.3 (active).

For the sequence GGUACAAAGACUGACGAGUTT against Gnptg, the z-score is 0.00278.

With GCUCCUUGCUUGAUUCUACTT against BC107364, the z-score was 0.649.

As for GCUCCUAGGAACUUGGUUATT against Pacsin2, the z-score is 0.687.

CCGUCUAUUAGUGAAGAUGTT against Pex1: the z-score was 0.0157.

In the case of CCUGUACUGAACUACUUGATT against Kctd5, the z-score is 0.0535.

For the sequence GGAGGAAUUCAUUAGAAACTT against Psmc1, the z-score is -2.04 (active).

GGAAGGUGCUAAAAAUAUATT against Pdhx: the z-score is 0.23.

Consider “GGCUAAAGAAUAAAGAUCCTT against Cadm2”, for which the z-score was 1.66.

For the sequence GGAGUAAAAAUGAGUAUGATT against Abcg3, the z-score was 0.534.

With GCACAGAGGUCAGUUAAAGTT against St8sia3, the z-score is 1.

In the case of GGAAAAUCUGGAGUUCUUCTT against Npas1, the z-score is 1.3.

Regarding CCUAGUAAUCAGUUUGAAUTT against Ak4, the z-score is 1.17.

As to GGAGAACAUAAAAAUGGUGTT against Stk39, the z-score is -0.0786.

As for CGUCCUAGGAAUCUACUUUTT against Itgad, the z-score was 2.63 (active).

Take GGAUUUUGUGAAUAAAUGCTT against Map2k1: the z-score is 1.31.

Regarding GGAAGACAAUGAUGAUGUUTT against Clns1a, the z-score is -1.82.

Take GCACUUUAAGAGACAAUGUTT against Gpr63: the z-score was 0.302.

Take GGAAUUAUGAUGUAGACAGTT against Garre1: the z-score was 0.662.

GCUUAGGAAUGGCGACAACTT against Vmn1r188: the z-score is -0.413.
